Here are results for 14 molecules from PubChem BioAssay (NCATS).

SMILES strings stand for the structures. Records with an inconclusive call do not appear. Activity calls are given as the source filed them. Calls follow the shape of the dose curve; as a rule, active = well fitted inhibition curve with a large enough effect; inconclusive = small, poorly fitted or top-dose-only effect; inactive = flat fitted curve, though single readings scatter.

What all share (test): qHTS profiling for inhibitors of Plasmodium falciparum proliferation (AID 504749); also: nearly all actives have a fitted effect of over 60% in size
Common to all, as to settings: P. falciparum in erythrocytes, SYBR Green DNA, 72 h; series mostly up to 28.7 µM

For assay [1], the system named is CP194. A digest of the protocol: (§1)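 P. falciparum-infected erythrocytes (0.3% parasitemia, 2.5% hematocrit final) were exposed to compounds for 72 h at 37 C in 5% CO2, then lysed with SYBR Green buffer overnight at room temperature; parasite DNA fluorescence was normalized to artemisinin and DMSO controls.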
The subject of assay [2] is CP201. The essentials: as §1
Assay [3] concerns CP203. The essentials: as §1
The test system of assay [4] is CP211. A digest of the protocol:
as §1

Assay [5] relates to CP215. A digest of the protocol: as §1
For assay [6], the system named is CP217. The essentials:
as §1

Assay [7] deals with CP237. The essentials: as §1
The subject of assay [8] is CP238. A digest of the protocol:
as §1

The subject of assay [9] is CP247. A digest of the protocol: as §1
In assay [10] the test system is CP250. A digest of the protocol:
as §1

Assay [11] relates to CP252. The essentials: as §1
Assay [12] has as its system CP256. A digest of the protocol:
as §1

In assay [13] the test system is CP260. A digest of the protocol: as §1
The test system of assay [14] is CP262. A digest of the protocol:
as §1

Assay [15] relates to CP265. The essentials:
as §1

For assay [16], the system named is CP266. A digest of the protocol:
as §1

In assay [17] the test system is CP268. A digest of the protocol: as §1
Assay [18] concerns CP269. A digest of the protocol: as §1
The subject of assay [19] is CP286. The essentials: as §1
For assay [20], the system named is CP291. A digest of the protocol: as §1
Potency is read from the fitted curve at half-maximal effect.

`Nc1nccs1`: the Potency result in assay [1], in [2], in assay [3], in [4], in assay [5] and in assay [6] was “inactive” throughout. The Potency result in [7], in assay [8], in assay [9], in assay [10], in assay [11] and in [12] was “inactive” each time. The Potency result in assay [13], in assay [14], in assay [15], in assay [16], in [17] and in assay [18] was “inactive” each time. For the same molecule, the Potency result in assay [19] and in [20] was “inactive” each time.

For `CC(C)Cc1ccc([C@@H](C)C(=O)NS(C)(=O)=O)cc1`, the Potency result in assay [1], in assay [2], in assay [3], in assay [4], in [5] and in assay [6] was “inactive” throughout. The Potency entry in assay [7], in assay [8], in assay [9], in [10], in [11] and in assay [12] was “inactive” in each case. Moreover, the Potency result in assay [13], in assay [14], in [15], in assay [16], in [17] and in assay [18] was “inactive” in each case. Further, the Potency result in [19] and in assay [20] was “inactive” in each case.

In the case of `N=C(N)n1cccn1`, the Potency result in [1], in assay [2], in assay [3], in assay [4], in assay [5] and in assay [6] was “inactive” each time. The Potency entry in assay [7], in assay [8], in assay [9], in [10], in assay [11] and in assay [12] was “inactive” throughout. The Potency entry in assay [13], in assay [14], in assay [15], in assay [16], in assay [17] and in assay [18] was “inactive” in each case. Further, the Potency result in [19] and in assay [20] was “inactive” throughout.

With `NC(=O)Oc1ccc(Cc2ccccc2)cc1`, the Potency result in [1], in [2], in assay [3], in assay [4], in [5] and in assay [6] was “inactive” throughout. In addition, the Potency result in assay [7], in assay [8], in [9], in [10], in assay [11] and in assay [12] was “inactive” throughout. Also, the Potency result in assay [13], in assay [14], in assay [15], in assay [16], in assay [17] and in assay [18] was “inactive” in each case. For the same molecule, in assay [19], the Potency entry was “inactive”.

In the case of `CC1CCC(NC(=O)N(CCCl)N=O)CC1` (centres undefined), the Potency result in assay [1], in assay [2], in assay [3], in assay [4], in assay [5] and in [6] was “inactive” each time. Besides, the Potency result in [7], in assay [8], in [9], in assay [10], in assay [11] and in assay [12] was “inactive” throughout. Also, the Potency result in [13], in assay [14], in [15], in [16], in assay [17] and in assay [18] was “inactive” throughout. Besides, the Potency result in assay [19] and in assay [20] was “inactive” in each case.

As to `CN(C)c1ccc(C(=C2C=CC(=[N+](C)C)C=C2)c2c(O)c(S(=O)(=O)[O-])cc3cc(S(=O)(=O)O)ccc23)cc1`, the Potency entry in assay [1], in assay [2], in [3], in [4], in assay [5] and in assay [6] was “inactive” each time. In addition, the Potency result in [7], in assay [8], in assay [9], in assay [10], in assay [11] and in assay [12] was “inactive” throughout. Also, the Potency entry in [13], in assay [14], in [15], in [16], in assay [17] and in assay [18] was “inactive” in each case. For the same molecule, the Potency entry in [19] and in [20] was “inactive” each time.

For `CN=C1C=CC(=C(c2ccc(N(C)C)cc2)c2ccc(N(C)C)cc2)C=C1`, the Potency was 953 nM (active) in [1]; 1200 nM (active) in [2]; 1200 nM (active) in [3]; 757 nM (active) in assay [4]; 953 nM (active) in assay [5]; 316 nM (active) in assay [6]. The Potency is 398 nM (active) in [7]; 562 nM (active) in assay [8]; 708 nM (active) in [9]; 562 nM (active) in assay [10]; 398 nM (active) in [11]; 355 nM (active) in assay [12]. The Potency in [13] was 224 nM (active); in assay [14], 757 nM (active); in [15] it was 794 nM (active); in assay [16] it was 1070 nM (active); in assay [17], 1690 nM (active); in assay [18], 849 nM (active). Also, the results for the Potency in [19] and in [20] were 199 nM (active) and 1070 nM (active), respectively.

Turning to `OC/C=C/c1ccccc1`, the Potency entry in assay [1], in [2], in [3], in assay [4], in assay [5] and in assay [6] was “inactive” throughout. Moreover, the Potency entry in assay [7], in [8], in assay [9], in assay [10], in [11] and in assay [12] was “inactive” in each case. Further, the Potency result in assay [13], in assay [14], in assay [15], in [16], in assay [17] and in assay [18] was “inactive” in each case. Moreover, the Potency entry in assay [19] and in assay [20] was “inactive” throughout.

In the case of `CC(C)c1ncc([N+](=O)[O-])n1C`, the Potency entry in [1], in [2], in [3], in assay [4], in assay [5] and in assay [6] was “inactive” in each case. The Potency result in assay [7], in assay [8], in [9], in [10], in [11] and in assay [12] was “inactive” in each case. The Potency entry in assay [13], in assay [14], in [15], in [16], in assay [17] and in assay [18] was “inactive” in each case. The Potency entry in assay [19] and in assay [20] was “inactive” throughout.

Turning to `CC(C)(C)CC(C)(C)c1cc(Cc2cc(C(C)(C)CC(C)(C)C)cc(-n3nc4ccccc4n3)c2O)c(O)c(-n2nc3ccccc3n2)c1`, the Potency entry in assay [1], in assay [2], in assay [3], in [4], in [5] and in assay [6] was “inactive” throughout. Moreover, the Potency entry in assay [7], in assay [8], in [9], in assay [10], in assay [11] and in assay [12] was “inactive” throughout. Besides, the Potency entry in [13], in [14], in assay [15], in assay [16], in assay [17] and in assay [18] was “inactive” each time. The Potency entry in assay [19] and in assay [20] was “inactive” throughout.

For `CCN(CC)C(=S)S`, the Potency entry in assay [1], in assay [2], in [3], in [4], in assay [5] and in assay [6] was “inactive” in each case. For the same molecule, the Potency result in assay [7], in assay [8], in assay [9], in [10], in [11] and in [12] was “inactive” throughout. The Potency entry in assay [13], in assay [14], in assay [15], in [16], in assay [17] and in assay [18] was “inactive” each time. For the same molecule, the Potency entry in [19] and in assay [20] was “inactive” each time.

`Nc1nc(=O)n([C@@H]2CS[C@H](CO)O2)cc1F`: the Potency result in assay [1], in assay [2], in assay [3], in assay [4], in assay [5] and in assay [6] was “inactive” each time. Moreover, the Potency entry in [7], in assay [8], in assay [9], in assay [10], in assay [11] and in [12] was “inactive” in each case. Also, the Potency entry in [13], in assay [14], in assay [15], in assay [16], in [17] and in assay [18] was “inactive” in each case. Also, the Potency entry in assay [19] and in assay [20] was “inactive” in each case.

As to `OCC1(CO)COC(C(Cl)(Cl)Cl)OC1`, the Potency entry in assay [1], in assay [2], in [3], in [4], in assay [5] and in assay [6] was “inactive” in each case. For the same molecule, the Potency result in assay [7], in assay [8], in assay [9], in [10], in assay [11] and in [12] was “inactive” in each case. For the same molecule, the Potency entry in assay [13], in assay [14], in assay [15], in assay [16], in assay [17] and in assay [18] was “inactive” throughout. In addition, the Potency result in assay [19] and in assay [20] was “inactive” each time.

For the molecule `COc1cc(S(C)=O)ccc1-c1nc2ncccc2[nH]1` (centres undefined), the Potency result in [1], in assay [2], in assay [3], in assay [4], in [5] and in assay [6] was “inactive” in each case. Besides, the Potency result in assay [7], in assay [8], in assay [9], in assay [10], in assay [11] and in [12] was “inactive” in each case. Besides, the Potency result in assay [13], in assay [14], in assay [15], in assay [16], in assay [17] and in assay [18] was “inactive” each time. The Potency result in assay [19] and in assay [20] was “inactive” throughout.
